From PubChem BioAssay
Glyco luc inh: increase of ERlucT glycosylation luciferase signal, primary screen, N-linked glycosylation inhibitor project, D54 ERlucT cells, luminescence, set 2 | D54 ERlucT glycosylation luciferase reporter, 24 h; percent of 100 nM tunicamycin response | reporter increase, % at 12.5 µM | hit rate 0.23% among 360,000 | AID 588692, 2011;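 active means mean luciferase reporter signal, scaled so untreated is 0 and the glycosylation-blocking control 100, at or above a set limit in every replicate; inconclusive means mean reaches the limit but not every replicate does; inactive means mean below the limit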;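 further: luciferase carries N-glycosylation sites so blocking glycosylation raises the light; 0% = median of neutral control wells and 100% = median of 100 nM tunicamycin wells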
CaV13 ICDI inh: Disruptors of the CACNA1D IQ motif to Ca2+-dependent inactivation inhibitor domain association, primary screening, Förster resonance energy transfer in intact living …; HEK cells, CFP/YFP FRET ICDI-IQ, plate reader, 10 min; percent FRET-ratio fall versus neutral wells; inhibition, % at 12.3 µM; hit rate 0.098% among 340,000; AID 743397;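 active means mean replicate inhibition of at least 30% and at least 1% of replicates passing that level; inconclusive means only one of the two criteria is met; inactive means neither criterion is met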;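 further: 0% = median of the neutral control wells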
NSD2 HMT inh: NSD2 histone methyltransferase inhibitors, primary screen, biochemical, AlphaScreen, single concentration, set 2. NSD2 peptide methylation, 120 min. inhibition, % at 12.5 µM. hit rate 0.54% among 310,000; in the data active means inhibition above about 50%
DSG3 Ab inh: inhibitors of pemphigus antibody binding to DSG3, primary screen, biochemical, bead-based, flow cytometry, scFv-GFP; Desmoglein-3 (Homo sapiens), P32926; DSG3-coupled beads, scFv-anti-DSG3-GFP binding; stronger effect = lower value; binding (percent of control), % at 10 µM; hit rate 0.48% among 310,000;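 active means binding more than 3 SD below its plate's average and above zero; inconclusive means below that plate limit but binding exactly zero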
Vif imaging: HIV Vif self-association inhibitors, primary screen, imaging, HEK293T, single point. HEK293T cells, Vif self-association by quenched fluorescence, 24 h. inhibition, % at 7.49 µM. hit rate 0.35% among 340,000. AID 602346, 2012; in the data active means inhibition above about 50%, passing the limit was not always enough; inconclusive means no clear call, values can overlap the other calls; inactive means below about 31%
ATG4B inhibitor: ATG4B protease inhibitors, primary screen, biochemical, fluorescence, uHTS; Cysteine protease ATG4B (Homo sapiens), Q9Y4P1; inhibition, % at 8.33 µM; ATG4B cleavage of LC3-PLA2, NBD-HPC fluorescence, 1 h; AID 504462, 2011; hit rate 0.51% among 340,000; in the data active means inhibition above about 40%
Target sequence (Q9Y4P1 whole entry, looked up): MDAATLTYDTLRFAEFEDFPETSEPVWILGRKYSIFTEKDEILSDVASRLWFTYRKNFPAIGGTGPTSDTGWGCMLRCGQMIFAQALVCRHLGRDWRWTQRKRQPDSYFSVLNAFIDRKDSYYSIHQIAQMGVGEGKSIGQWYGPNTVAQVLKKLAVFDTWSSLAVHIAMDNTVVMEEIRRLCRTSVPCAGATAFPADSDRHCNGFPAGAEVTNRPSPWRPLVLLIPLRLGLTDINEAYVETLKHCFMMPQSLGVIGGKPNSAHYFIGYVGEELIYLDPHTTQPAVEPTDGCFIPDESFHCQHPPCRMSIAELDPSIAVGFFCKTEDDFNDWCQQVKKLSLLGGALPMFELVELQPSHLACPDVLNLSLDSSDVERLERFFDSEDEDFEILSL
The depositor's hits bear a star; i = inactive; u = inconclusive; x = no result given. In the library only some 1.9% were active in any assay of this set; here they are far more common.

SMILES | Glyco luc inh | CaV13 ICDI inh | NSD2 HMT inh | DSG3 Ab inh | Vif imaging | ATG4B inhibitor
COc1ccccc1C1C2=C(CC(C)(C)CC2=O)N(CC(=O)O)C2=C1C(=O)CC(C)(C)C2 | 3.7 | 35.6* | -1.3 | 100.6 | -2.5 | 6.8
COC(=O)c1ccccc1NC(=O)CN1C(=O)CSC1=O | 2.2 | -4.8 | -0.1 | 107.7 | -3.9 | 6.0
Cc1nn(-c2cccc(C(F)(F)F)c2)c(=O)c2ccccc12 | 1.1 | -1.4 | -3.2 | 94.3* | -2.7 | 3.9
CCCC(=O)Nc1nc(-c2ccc(Cl)s2)cs1 | -0.1 | -2.3 | 2.4 | 94.3 | -10.9 | 2.7
COC(=O)c1ccc(C)c(NS(=O)(=O)c2ccc3c(c2)OCCO3)c1 | 30.8* | x | x | 101.7 | x | 5.9
Cc1ccc(S(=O)(=O)N(C)C[C@@H]2Oc3ccc(NC(=O)CCC(F)(F)F)cc3CC(=O)N([C@@H](C)CO)C[C@@H]2C)cc1 | 33.3* | -4.6 | x | 109.1 | x | -9.6
Cc1ccc(/C=C/C(=O)O)cc1S(=O)(=O)N1CCc2ccccc21 | 1.4 | -1.6 | -0.4 | 96.3 | 58.0* | -6.2
CC(C)(C)C(=O)[C@@H]1[C@@H]2C(=O)N(C3CCCCC3)C(=O)[C@@H]2[C@H]2c3ccccc3C=CN12 | -0.4 | -6.2 | 124.8* | x | -0.9 | -21.3
COc1ccc(N2CCN(C(=O)c3sc4nc(-c5ccc(F)cc5)cn4c3C)CC2)cc1 | -0.9 | -5.6 | x | 27.4* | 1.3 | 1.1
O=C(NCc1cccnc1)C1CCCN(S(=O)(=O)c2cc(Cl)ccc2Cl)C1 (stereo not drawn) | x | x | 0.3 | x | x | x
CC(O)CN(C)CC/C=C1/c2ccccc2CSc2ccccc21 (stereo not drawn) | -4.1 | -7.3 | 2.4 | 104.3 | 86.2* | 10.2
COc1ccc(NC(=O)CSc2nnc(-c3cccnc3)n2C)cc1 | 1.6 | -5.2 | 0.3 | 96.5 | -4.8 | -3.1
Nc1nonc1-n1nnc(C(=O)N/N=C/c2ccc(OCc3ccccc3F)cc2)c1CN1CCCCC1 | -3.1 | -7.4 | -0.3 | -3.4* | 2.0 | -8.5
CCOC(=O)C(NC(=O)c1ccc(OC)cc1)(OCC1(CC)COC1)C(F)(F)F (stereo not drawn) | 0.3 | x | -1.4 | 109.7 | 16.9 | -4.7
Cc1ccc2cc(C3CC(c4ccco4)=NN3C(=O)CCCC(=O)O)c(Cl)nc2c1 (stereo not drawn) | 1.1 | 14.1 | x | 89.9 | 18.7 | 2.4
Cn1c(=O)c(=O)n(C)c2cc(S(=O)(=O)N3CCN(c4cccc(C(F)(F)F)c4)CC3)ccc21 | 0.7 | x | x | 70.6* | -3.3 | -8.0
CC(=O)OCC(=O)Nc1ccc(C(C)=O)cc1 | 1.6 | -3.1 | -0.7 | 96.6 | 0.4 | 5.0
CC(=O)c1cnc(-c2ccccc2Cl)s1 | -0.6 | -1.7 | -1.8 | 98.7 | 57.4* | -0.9
CCCCn1c(O)c(N=Nc2ccccc2O)c2ccccc21 | 2.1 | -12.6 | x | 114.1 | 144.5* | 11.5
Cc1cc(C(F)(F)F)c2c(n1)sc1c(O)cc(=O)[nH]c12 | -1.2 | -8.5 | -1.4 | 97.7 | 6.8 | 0.8
CC(=O)c1cnc(-c2ccccn2)s1 | -1.2 | -2.4 | 1.2 | 104.0 | -1.6 | -5.3
CC(C)Oc1ccc(C2CC(=O)N(c3ccc(N(C)C)cc3)C2=O)cc1 (stereo not drawn) | 0.8 | x | -0.3 | 77.3* | -7.7 | 1.8
Cc1ccc(N(CC(=O)NC(C)(C)C)C(=O)CNC(=O)c2cccs2)c(C)c1 | -1.7 | -6.5 | 0.0 | 80.6* | -3.2 | 2.7
Cc1cc(N/N=C/c2ccc(Cl)cc2)nc(NCc2ccccc2)n1 | -6.4 | -18.4 | 2.9 | 106.2 | -4.4 | 23.2
O=C(Oc1cncc(Cl)c1)c1ccco1 | 2.8 | -8.4 | 1.4 | x | 13.6 | -5.7
SMILES | Glyco luc inh | CaV13 ICDI inh | NSD2 HMT inh | DSG3 Ab inh | Vif imaging | ATG4B inhibitor
CC(=O)NC(=C(Cl)Cl)S(=O)(=O)c1ccccc1 | u | -3.1 | 2.5 | 97.8 | x | 12.1
O=C(COC(=O)/C=C/c1cc(Br)ccc1F)NC1CC1 | 0.0 | -5.8 | -2.3 | 94.1 | -2.8 | -2.1
CN(C)CCn1c(NC(=O)c2ccc(Cl)cc2)nc2ccccc21 | 5.0 | -10.4 | x | 103.9 | -0.9 | 4.4
O=C(NCc1cccs1)C1CCCN1C(=O)NC1CCCCC1 (stereo not drawn) | 0.6 | -5.7 | 0.3 | 102.2 | -4.5 | 3.0
O=C(Cc1csc(-c2ccccc2)n1)NCc1ccccc1F | x | 38.1* | -2.7 | x | x | x
CCCCNC(=O)CCn1ccc2cc(S(=O)(=O)N3CCCC3)ccc21 | 0.4 | -3.0 | 2.6 | 265.7 | -0.7 | -5.4
Cc1cccc(C)c1-n1nnnc1SCc1nc(N)nc(N(C)C)n1 | 3.1 | -5.6 | x | x | 128.7* | x
O=C(Cn1ncc2c([nH]c3ccccc32)c1=O)N1CCN(c2ccccn2)CC1 | -1.7 | -6.5 | -6.9 | -6.6* | 5.4 | 0.7
COC(=O)CCC(=O)N1CCCC(C(=O)c2ccc(Cl)cc2C)C1 (stereo not drawn) | -1.4 | -20.4 | -2.5 | 110.5 | 1.7 | 0.6
Cc1ccc(N(C(=O)CNC(=O)c2ccco2)C(C(=O)NC2CCCC2)c2cccnc2)c(C)c1 (stereo not drawn) | 2.7 | -5.1 | -2.6 | 102.0 | 3.8 | -4.7
O=C(O)c1ccccc1OC(C(=O)Nc1cc(Cl)cc(Cl)c1)c1ccccc1 (stereo not drawn) | 29.4* | -7.3 | 0.0 | 87.8 | 5.0 | -7.8
CS(=O)(=O)N1CCN(c2ccc([N+](=O)[O-])c(NCc3ccccc3)c2)CC1 | -3.7 | x | -3.9 | x | -4.6 | -10.0
COc1ccc(C(=O)C2CCCN(Cc3ccc(C#CCCO)cc3)C2)cc1F (stereo not drawn) | -4.7 | -4.3 | 0.1 | 113.9 | -6.1 | 16.6
COCCN(C(=O)COC(=O)c1cc2c(s1)CCC2)c1c(N)n(Cc2ccccc2)c(=O)[nH]c1=O | 3.4 | -5.6 | 72.1* | 90.0 | -6.2 | 14.6
N#Cc1c2n(c3c(=O)n(Cc4ccccc4Cl)cnc13)CCCCC2 | 0.6 | -5.3 | 1.2 | 79.1 | -5.6 | -1.6
CCCCn1c(N)c(N(CCC(C)C)C(=O)C2CC(=O)N(Cc3ccc(C)cc3)C2)c(=O)[nH]c1=O (stereo not drawn) | 0.2 | -2.8 | -2.2 | 98.5 | -12.5 | -7.3
Cc1cc(N2CCN(S(=O)(=O)c3ccccc3)CC2)nc2c(C)cccc12 | -3.6 | x | -1.6 | 105.2 | 12.9 | -1.1
O=C(CCCCCn1c(=S)[nH]c2cc3c(cc2c1=O)OCO3)N1CCN(c2ccccc2)CC1 | -2.6 | -14.7 | -0.4 | x | -0.8 | 7.0
COc1cc2c[n+](C)c3c4ccccc4ccc3c2cc1OC | 33.9* | -1.8 | 15.2 | 91.5 | -8.1 | -12.4
O=C(Cn1cc(C(=O)c2cccs2)c2ccccc21)NCc1ccc2c(c1)OCO2 | 0.0 | -8.8 | x | 74.6 | 17.6 | -23.3
